{
  "source": "paper PMC12864922",
  "about": "“TDP-43 directly inhibits mRNA accumulation in neurites through modulation of mRNA stability”",
  "binders": {"B1": {"name": "ENSMUSG00000061578.1192|Ksr2 (ssRNA)", "RNA": "GGGAGUUCUACAGUCCGACGAUCGCUUCGAUAUCCGCAUGCUAUGUCUGCUUUUGUUUCUCCACCAUGCCCCCUGCCACCUCUUCUGACAGUGCUCAGAUUUAUCAGCCACCUGACCCACAGACCCAUAUGGACACACUAGAAAGCCCAUCCUAGGUCUUUCCAUGGUCUCUCACACCCCUGUCCCCGUCCCCUCCACCCCCCGGCAGCAUGCUUCACUCUAUGAAUGAGCCGCUGGGAUAUUGACAUGGAGAUGUGUUGAUGGAAAAAGCCUCCACACCCAACAUAACUCUCCAGAGAGAUACUCUUGCGGUCGCACUAGUGUGGAAUUCUCGGGUGUCAAGG"}, "B2": {"name": "ENSMUSG00000031028.410|Tub|118:122;252:256 (ssRNA)", "RNA": "GGGAGUUCUACAGUCCGACGAUCGCUUCGAUAUCCGCAUGCUAAGAUCCCUUACCCCUCAUCCCCUCUUCUUUUUGGUCCUUGGCUGGGUAGCAAAUUGGUGAGAAGAGCAGCCUAGUCUGUAAGAGUGCAGGGCAGCUGGAACCUUAGGCAGCUCCUCUCAUACCUACCGGCUCCACACCCUAACACUCUCCACCCUCUGCUCCAAACCAGUUCUUCUGCAGAGUGGUGAUGUUAGCUUCCCCAGCUCCUCUCCAAGUCUAGCUUUUUCUGUCCUUCUGGCUCCAAGGUGCUCACACACUGUCUCUUGCGGUCGCACUAGUGUGGAAUUCUCGGGUGUCAAGG"}, "B3": {"name": "ENSMUSG00000022095.49|Fam160b2 (ssRNA)", "RNA": "GGGAGUUCUACAGUCCGACGAUCGCUUCGAUAUCCGCAUGCUACCUUUUAGAGGAGCUAGAGGAUGGCCAGUGAGCGCCUAGAUGCUGCCCUGCAUGUGUUGCGUGACUAUCUCUGCUAUAUUGUGACCAGGGCCACAACAUGAGACAACUCCAGGGGCCAGGGAGAUGAACUGCUGUCUUUGAGGCUGGCUAAAAAAACAAUCCAGUCCAGAGAGAUGGGGAGGGGGGGAGCAAGAACCCUGUCUGUUACAUUAGGUAUCAUGGAAGCUGCUAAGACUCGGCAGGUUUCUCCGAGGCUUCACCUCUUGCGGUCGCACUAGUGUGGAAUUCUCGGGUGUCAAGG"}, "B4": {"name": "ENSMUSG00000029636.83|Wasf3|141:145 (ssRNA)", "RNA": "GGGAGUUCUACAGUCCGACGAUCGCUUCGAUAUCCGCAUGCUAACCAGUGGGUGAUACGUUUUCCUGUUUCUUCCCUUUGCAAAUUGAAUUCCAGGUAGAUAUGGUUGUAGAGGGGAAAGUUUAACAAAUCAGAAUGAAAUGUUUGUCUGUUUGCACACUGGGCCUGGUGGCCUCCAAGGAAAACACAACGAUCGUUUGCUUUCUCUAUCUUGGCGCUUGCAACCGAGAGCGGCCAUUUUUAUGAGGGGAGCCCUGUGGGUACUCAUGUGGAAAGUGCCCACUGACUUUGGCAGAUGGAGUUCCUCUUGCGGUCGCACUAGUGUGGAAUUCUCGGGUGUCAAGG"}, "B5": {"name": "ENSMUSG00000004113.216|Cacna1b (ssRNA)", "RNA": "GGGAGUUCUACAGUCCGACGAUCGCUUCGAUAUCCGCAUGCUAGUCUUAGGGACAUUGACAGUGUCCAUCAGCAUGUCAGAGAAGCAGCUGUAGUGCCCGUGUUUCUCCCUGAGUCAUGGGUUCUGAAGAAGCCAGAGCGGCACAAUGCGUGCUUGCAUGAGGCACUUUCAGCCUUUUUAAAUCUGACUCUCAGGGAUGGGAUGCCUGCCAAGUAGGGUGUAAUCUCUGUUGUGUUUUUAAAACAACAACAACAAAAUAAAACAAAAAAAAAAAACCUAGUAUUCACUGGAUGCUGAAGAGUGCUCUUGCGGUCGCACUAGUGUGGAAUUCUCGGGUGUCAAGG"}, "B6": {"name": "ENSMUSG00000035279.61|Ssc5d|92:97;148:152;163:167 (ssRNA)", "RNA": "GGGAGUUCUACAGUCCGACGAUCGCUUCGAUAUCCGCAUGCUAUAAAGAGGCUAGCAGAGGUGGCCUGGCCCCCCAGCACUCCUGUGCCCAUGACCACCACCACAGAGGAGGAGGAGAGGCCUCUGAGGGGAGAACACACACCCACUCUGAAAUUCACGGUGCUUAAGAUACUCUUAAACAAAAGCCAACCAUACUACAAUCGAACACACGGUGUUGUUACUGGGGAGCAGGGGCUCUGGAGGGACAGAAUUACAAUGCUGAUCCUAACUUGUCAAUGCCAUCUGUGAUGGCGUUGGAGAUCACUCUUGCGGUCGCACUAGUGUGGAAUUCUCGGGUGUCAAGG"}, "B7": {"name": "ENSMUSG00000031028.6|Tub (ssRNA)", "RNA": "GGGAGUUCUACAGUCCGACGAUCGCUUCGAUAUCCGCAUGCUAUAGCAGAAGAUGUGUUCACCAUGGAUUACAACUACCCACUGUGUGCACUGCAGGCCUUUGCCAUUGCUCUGUCCAGCUUUGACAGCAAGCUGGCCUGCGAGUAGAGGCCCCCCACUGCCUUUAGGUGGCCCAGUCCGGAGUGGAGCUUGCCUGCCUGCCAAGACAGCCCUGCCUACCCUCUGUUCAUAGGCCCUCUAUGGGCUUUCUGGCCUUACCAACCAGAGACUGGCUGCUCUGCCUCUGCUGCUGAAGCAGGGGGGCUCUUGCGGUCGCACUAGUGUGGAAUUCUCGGGUGUCAAGG"}, "B8": {"name": "ENSMUSG00000058297.454|Spock2 (ssRNA)", "RNA": "GGGAGUUCUACAGUCCGACGAUCGCUUCGAUAUCCGCAUGCUAUCAGGAGCAAGGUCACACAGGUCAGAUUAUUGUCGGUCCUGCGGGCCUCAUCCUUGAAUAAGCUGCCUGCCCAGUUCCUCCAUCCGUGUUCCUGCCUGCUCCCGUUCCCUUGUUGCGGGCAGGAGAGGUAGGGCUGUGUUGGAAAGAGUUCAACCAAAUUACGGCAGCACCACAUCUUGCCGAGCCCUGGAGCUGCCCUACUAAGAGCCUCCUUAGCCCUGGGUGCUGGGAAGGAUGGUGUACGUUGGGGAAGUUUGAGGCUCUUGCGGUCGCACUAGUGUGGAAUUCUCGGGUGUCAAGG"}},
  "note": "Over roughly 9,900 sequences, “r (bound/input frequency ratio)” has its median near 0.7; the highest 2% begin near 6.5. The list comes from a sample in which the highest values are over-represented; it also holds similar and randomly drawn sequences.",
  "data": [
    {"target": "TDP-43 (Homo sapiens, UniProt Q13148 1-414)", "sequence (Q13148 whole entry)": "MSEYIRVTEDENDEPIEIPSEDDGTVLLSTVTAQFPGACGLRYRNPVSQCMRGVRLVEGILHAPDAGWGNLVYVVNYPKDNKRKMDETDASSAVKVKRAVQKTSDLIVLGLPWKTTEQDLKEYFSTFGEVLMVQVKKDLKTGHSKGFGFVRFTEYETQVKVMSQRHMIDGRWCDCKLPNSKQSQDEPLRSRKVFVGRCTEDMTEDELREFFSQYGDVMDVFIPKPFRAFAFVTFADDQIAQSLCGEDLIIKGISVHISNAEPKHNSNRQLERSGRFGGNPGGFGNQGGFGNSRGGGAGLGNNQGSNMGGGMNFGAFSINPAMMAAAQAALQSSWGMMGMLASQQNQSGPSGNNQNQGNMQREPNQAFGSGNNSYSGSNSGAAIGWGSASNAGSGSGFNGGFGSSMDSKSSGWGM", "assay": "RNA Bind-n-Seq with designed 260-mer pool; 25 mM Tris-HCl, 150 mM KCl, 3 mM MgCl2, BSA (printed 500 mg/mL), 20 units/mL SUPERase IN; pH not stated; 500 nM RNA pool, 1 h, 4 C; TDP-43 5, 50, 500 nM; high values mean tight binding", "conditions": "protein: recombinant; tags: SBP (GST cleaved off with PreScission; pGEX-GST-SBP)", "outline": "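The incubation lasted 1 h at 4 °C and used 500 nM of an in vitro-transcribed 260-nt 3′ UTR oligo pool with recombinant SBP-tagged TDP-43 at 5, 50 or 500 nM immobilized on streptavidin beads. It took place in 25 mM Tris-HCl, 150 mM KCl, 3 mM MgCl2, BSA and SUPERase IN. Bound RNA was washed, eluted with biotin, converted to cDNA, PCR-amplified and sequenced to give R, each oligo's normalized abundance in the bound sample divided by that in input. Two independent protein batches provided the duplicates.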", "values": [
      {"binder": "B1", "binding signal": "1.3 R (bound/input frequency ratio)"},
      {"binder": "B2", "binding signal": "2.59 R (bound/input frequency ratio)"},
      {"binder": "B3", "binding signal": "1.16 R (bound/input frequency ratio)"},
      {"binder": "B4", "binding signal": "1.97 R (bound/input frequency ratio)"},
      {"binder": "B5", "binding signal": "1.66 R (bound/input frequency ratio)"},
      {"binder": "B6", "binding signal": "0.434 R (bound/input frequency ratio)"},
      {"binder": "B7", "binding signal": "0.331 R (bound/input frequency ratio)"},
      {"binder": "B8", "binding signal": "0.419 R (bound/input frequency ratio)"}
    ]}
  ]
}
